The record followed here is PubChem BioAssay (Tox21).

Results filed as inconclusive are left out. The source made the active and inactive calls. Calls come from the whole dose curve; as a rule, active = well fitted inhibition curve with a large enough effect in the signal ratio in the repeat runs (not every such curve was filed as active); inconclusive = weak or mixed curves, or effect the other way; inactive = no such curve, though single readings can be large or run the other way; the % refers to the signal ratio.

Sequence of Bile acid receptor (Homo sapiens) (Q96RI1 whole entry, looked up): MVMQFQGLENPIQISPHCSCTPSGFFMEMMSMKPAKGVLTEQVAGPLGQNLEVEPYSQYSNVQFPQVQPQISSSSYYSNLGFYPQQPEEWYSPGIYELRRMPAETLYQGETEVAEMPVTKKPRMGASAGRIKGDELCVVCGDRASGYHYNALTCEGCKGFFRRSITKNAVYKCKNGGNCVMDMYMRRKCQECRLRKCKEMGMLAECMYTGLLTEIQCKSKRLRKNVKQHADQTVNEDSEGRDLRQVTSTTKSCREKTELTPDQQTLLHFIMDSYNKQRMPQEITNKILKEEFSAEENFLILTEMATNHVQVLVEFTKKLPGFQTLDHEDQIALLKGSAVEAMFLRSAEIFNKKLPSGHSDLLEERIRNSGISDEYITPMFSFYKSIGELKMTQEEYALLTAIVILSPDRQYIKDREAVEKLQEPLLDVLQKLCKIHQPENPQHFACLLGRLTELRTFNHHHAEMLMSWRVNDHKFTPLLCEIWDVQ

This test has as its target Bile acid receptor (Homo sapiens) (UniProt Q96RI1). Nature of the test: qHTS assay to identify small molecule antagonists of the farnesoid-X-receptor (FXR) signaling pathway (AID 743217). The conditions noted are these: HEK293T FXR-UAS-bla, beta-lactamase ratio, CDCA-stimulated, 16 h; series mostly up to 62.6 µM. An excerpt: U.S. Tox21 Program National Center for Advancing Translational Sciences [NCATS] NIH Chemical Genomics Center [NCGC] U.S. Environmental Protection Agency [EPA] National Institutes of Environmental Health Sciences [NIEHS] National Toxicology Program [NTP] U.S. Food and Drug Administration [FDA] Tox21 Assay Overview: The farnesoid-X-receptor (FXR), a nuclear hormone receptor, is highly expressed in liver, intestine, kidney and adrenal cortex. Natural ligands of FXR are the bile acids (Cholic acid, Chenodeoxy cholic acid etc). FXR is an important regulator of diverse metabolic pathways, including the bile acid homeostasis, lipid and glucose metabolisms. FXR regulates the expression of target genes by binding either as a monomer or as a heterodimer with the retinoid X receptor (RXR). Numerous studies have reported that FXR exerts protective function during cholestasis, diabetes, liver regeneration, and cancer. To identify compounds that inhibit FXR signaling, GeneBLAzer FXR-UAS-bla HEK 293T cell line (Invitrogen, Carlsbad, CA) containing a beta-lactamase reporter gene under the control of a UAS response element was used to screen the Tox21 10K compound library.
Tox21 Assay Protocol Summary: FXR-bla cells were dispensed at 5000 cells/5uL/well in 1536-well black wall/clear bottom plates using a Multidrop Combi (Thermo Fisher Scientific, Waltham, MA) dispenser. After the assay plates were incubated at 37C and 5% CO2 for 5 h, 23 nL of compounds dissolved in DMSO, positive controls or DMSO only was transferred to the assay plate by a Pintool station (Kalypsys, San Diego, CA), followed by addition of 1 uL Chenodeoxycholic acid (50 uM, final concentration in the wells). The assay plates were incubated at 37C for 16 h. After 1 uL of LiveBLAzerTM B/G FRET substrate was added using a Bioraptr Flying Reagent Dispenser (FRD) workstation (Beckman Coulter, Indianapolis, IN), the plates were incubated at room temperature for 2 h, and fluorescence intensity was measured by an Envision plate reader (PerkinElmer, Shelton, CT).
In the case of `Cc1ccc(-c2ncc(Cl)cc2-c2ccc(S(C)(=O)=O)cc2)cn1`, the result was inactive.
The result for `CCCc1ncc(C[n+]2ccccc2C)c(N)n1` reads “inactive”.
For `CC(C)CCCO`, the outcome was inactive.
As for `NC(=O)Cc1cccc2ccccc12`, the outcome was inactive.
Under `Nc1ccn([C@@H]2O[C@H](CO)[C@@H](O)C2O)c(=O)n1` (stereo not given in full) stands “inactive”; under `CC(C#N)(CCC(=O)O)N=NC(C)(C#N)CCC(=O)O` (stereo not given), “inactive”; under `CCCCc1nc(Cl)c(CO)n1Cc1ccc(-c2ccccc2-c2nn[nH]n2)cc1`, “inactive”.
For the molecule `CN(C)CCCN(C)CCCN(C)C`, the outcome was inactive.
Turning to `Cc1nc(C2CCCCC2)c(-c2ccc(S(N)(=O)=O)c(F)c2)o1`, the result was inactive.
Regarding `CO/N=C(\C(=O)N[C@@H]1C(=O)N2C(C(=O)O)=C(CSc3nc(=O)c(O)nn3C)CS[C@H]12)c1csc(N)n1`, the result was inactive.
`CCN[C@H]1C[C@H](C)S(=O)(=O)c2sc(S(N)(=O)=O)cc21`: the outcome was inactive.
In the case of `CC1=NN(c2cc(S(=O)(=O)O)ccc2Cl)C(=O)C1N=Nc1ccccc1` (stereo not given), the outcome was inactive.
Under `CN1C(C)(C)CC(O)CC1(C)C` stands “inactive”.
Regarding `CO[C@@]1(NC(=O)CSC[C@@H](N)C(=O)O)C(=O)N2C(C(=O)O)=C(CSc3nnnn3C)CS[C@@H]21`, the result was inactive.
Under `CC(C)(C)C(=O)c1ccccc1` stands “inactive”; under `CNCCO`, “inactive”; under `CCCCCCCCN1CCCC1=O`, “inactive”.
Take `NC(=O)NC1N=C([O][Al])NC1=O` (stereo not given): the result was inactive.
In the case of `COC(=O)Nc1ccc(Cl)c(Cl)c1`, the outcome was inactive.
The result for `C=CC(C)(CCC=C(C)C)OC(=O)CC` (stereo not given) reads “inactive”.
As to `NCCCC[C@H](N[C@@H](CCc1ccccc1)C(=O)O)C(=O)N1CCC[C@H]1C(=O)O`, the outcome was inactive.
Take `COc1cc(C(=O)OC(COCCC(C)C)CN2CCOCC2)cc(OC)c1OC` (stereo not given): the result was inactive.
Under `C=C(C)C(=O)OCCOCCOCCOCCOC(=O)C(=C)C` stands “inactive”; under `C[N+]12CCC(CC1)C(OC(=O)C(O)(c1ccccc1)c1ccccc1)C2` (stereo not given), “inactive”.
As for `CC(C)(C)c1ccc(-c2ccc(C(C)(C)C)cc2)cc1`, the outcome was inactive.
On to `CCN1CCOCC1`, for which the outcome was inactive.
The result for `N[C@H](C(=O)O)[C@@H](O)c1ccc(O)c(O)c1` reads “inactive”.
`CC(=O)C1CCCCC1=O` (stereo not given): the result was inactive.
The result for `O=C(O)c1cn(C2CC2)c2cc(N3CCNCC3)c(F)cc2c1=O` reads “inactive”; that for `C=C(C)C(=O)OCC(O)CO` (stereo not given), “inactive”; that for `CC(=O)Nc1ccc(OCC(O)CNC(C)C)cc1` (stereo not given), “inactive”.
With `O=C(c1ccccc1O)c1ccccc1O`, the result was inactive.
For the molecule `C[N+]1(CC2COC(c3ccccc3)(c3ccccc3)O2)CCCCC1` (stereo not given), the result was inactive.
Regarding `CCO[Si](OCC)(OCC)c1ccccc1`, the result was inactive.
Under `CC(N)C12CC3CC(CC(C3)C1)C2` (stereo not given) stands “inactive”.
Take `Cc1ccnc(NS(=O)(=O)c2ccc(N)cc2)n1`: the outcome was inactive.
The result for `C=COC(=O)C(C)(CC)CCC(C)C` (stereo not given) reads “inactive”; that for `CC(C)c1ccc2ncccc2c1`, “inactive”; that for `CC(C)(C)C(=O)Oc1ccc(S(=O)(=O)Nc2ccccc2C(=O)NCC(=O)O)cc1`, “inactive”.
Regarding `CN(C)CCCCCCN(C)C`, the outcome was inactive.
